Measurements from PubChem BioAssay (NCI).
About 83,000 compounds went through this panel and 20% of them were active in at least one assay; those are over-represented in the sample as a whole.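 Results are percent growth after 48 hours of single-concentration exposure. 100 means growth as in untreated cells, lower positive values show inhibition; negative values down to -100 show cell death.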 Activity calls are given as the source filed them. How the source made its calls: active means growth percent below 10; inactive means the rest.

Legend:
Assay in all cases: NCI-60 one-dose screen, 48 h (100 = growth as untreated, 0 = no growth, -100 = all killed)
Details in all cases: 10 µM unless noted
T-47D breast = system: T-47D breast
BT-549 breast = system: BT-549 breast
MDA-MB-435 melanoma = system: MDA-MB-435 melanoma
SW-620 colon = system: SW-620 colon
MCF7 breast = system: MCF7 breast
HCT-116 colon = system: HCT-116 colon
HCC-2998 colon = system: HCC-2998 colon
KM12 colon = system: KM12 colon

Measured: growth

Cc1sc2nc(NCCN)[nH]c(=O)c2c1C
inactive: T-47D breast 95% | BT-549 breast 94.3% | MDA-MB-435 melanoma 84.9% | SW-620 colon 95.5% | MCF7 breast 89.6% | HCT-116 colon 97.8% | HCC-2998 colon 101% | KM12 colon 84.3%

COc1ccc2c(c1)oc1c(C)c3c(c(C)c12)C(=O)N(CCOS(C)(=O)=O)C3=O
inactive: T-47D breast 103% | BT-549 breast 90% | MDA-MB-435 melanoma 94.9% | SW-620 colon 94.2% | MCF7 breast 73.7% | HCT-116 colon 94.1% | HCC-2998 colon 100% | KM12 colon 107%

Nc1ccc(-c2ccncc2)cc1NC(=O)N1CCCC1
inactive: T-47D breast 81.9% | BT-549 breast 104% | MDA-MB-435 melanoma 96.3% | SW-620 colon 98.2% | MCF7 breast 87% | HCT-116 colon 86.8% | HCC-2998 colon 94.4% | KM12 colon 94.6%

C[N+]1=C(/C=C/c2ccccc2Cl)C(C)(C)c2ccccc21
inactive: T-47D breast 86.4% | BT-549 breast 109% | MDA-MB-435 melanoma 100% | SW-620 colon 92.4% | MCF7 breast 94.7% | HCT-116 colon 90.8% | HCC-2998 colon 103% | KM12 colon 96.6%

C=C(c1ccc(C(=O)O)c(F)c1)c1cc2c(cc1C)C(C)(C)CCC2(C)C
inactive: T-47D breast 78.5% | BT-549 breast 91.7% | MDA-MB-435 melanoma 89.3% | SW-620 colon 97.6% | MCF7 breast 62.1% | HCT-116 colon 79.5% | HCC-2998 colon 89.9% | KM12 colon 69.2%

CN(C)c1ccc(C(=S)c2ccc(N(C)C)cc2)cc1
inactive: T-47D breast 74.2% | BT-549 breast 83.5% | SW-620 colon 43.9% | MCF7 breast 46.4% | HCT-116 colon 57.8% | HCC-2998 colon 70.6% | KM12 colon 47.2%
active: MDA-MB-435 melanoma -13.2%

COc1cc(/C=C/C(=O)c2cc(OC)c(OC)c(OC)c2)ccc1Oc1nc2c(c(=O)n(C)c(=O)n2C)n1C
active: T-47D breast -16.1% | BT-549 breast -57.7% | MDA-MB-435 melanoma -44% | SW-620 colon -40% | MCF7 breast 0.476% | HCT-116 colon -80.6% | HCC-2998 colon -85.9% | KM12 colon -62.1%

O=C(OCc1ccc2c(Cl)cc(Cl)c(O)c2n1)N1CCN(C(=O)c2cc3ccccc3[nH]2)CC1
inactive: T-47D breast 23.5% | BT-549 breast 50.6% | MDA-MB-435 melanoma 39.1% | SW-620 colon 25.8% | MCF7 breast 25.3% | HCT-116 colon 20.3% | HCC-2998 colon 55% | KM12 colon 20.7%

Clc1ccc2nn3c4ccccc4c(OCCN4CCOCC4)nc3c2c1
inactive: T-47D breast 87.7% | BT-549 breast 97.8% | MDA-MB-435 melanoma 103% | SW-620 colon 88.1% | MCF7 breast 83.4% | HCT-116 colon 88.7% | HCC-2998 colon 107% | KM12 colon 100%

CC(=O)N1N=C(c2ccc(Nc3nc(Nc4ccc(F)cc4)nc(Nc4ccc(F)cc4)n3)cc2)CC1c1ccc(N(C)C)cc1 (configuration not stated)
active: MDA-MB-435 melanoma 6.22%
inactive: T-47D breast 25% | BT-549 breast 63.9% | SW-620 colon 63.7% | MCF7 breast 42.2% | HCT-116 colon 43.3% | HCC-2998 colon 67.5% | KM12 colon 39.8%

Cc1c2ccccc2nc2cc3c(cc12)[C@H]1CC[C@]2(C)C(=O)CC[C@H]2[C@@H]1CC3
inactive: T-47D breast 103% | BT-549 breast 96% | MDA-MB-435 melanoma 95.6% | SW-620 colon 99.8% | MCF7 breast 115% | HCT-116 colon 90.2% | HCC-2998 colon 109% | KM12 colon 95.4%

COC(=O)c1sccc1-c1cc(O)c(C(=O)Nc2ccccc2)s1
inactive: T-47D breast 67.5% | BT-549 breast 116% | MDA-MB-435 melanoma 102% | SW-620 colon 109% | MCF7 breast 82% | HCT-116 colon 94.6% | HCC-2998 colon 109% | KM12 colon 87%

c1ccc2cc(Cn3cc(CSc4nc5ccccc5s4)nn3)ccc2c1
inactive: T-47D breast 80.8% | BT-549 breast 96.3% | MDA-MB-435 melanoma 105% | SW-620 colon 94.5% | MCF7 breast 91.7% | HCT-116 colon 96.3% | HCC-2998 colon 102% | KM12 colon 100%

COc1ccc(-c2cc(-c3cn(-c4cccc(Cl)c4)nc3-c3ccc(OC)cc3)on2)cc1
inactive: T-47D breast 95% | BT-549 breast 121% | MDA-MB-435 melanoma 110% | SW-620 colon 106% | MCF7 breast 86.6% | HCT-116 colon 101% | HCC-2998 colon 101% | KM12 colon 92.5%

O=C1O[C@@H](c2ccccc2Cl)[C@@H]2c3cc4c(cc3CCN12)OCO4
inactive: T-47D breast 69.9% | BT-549 breast 101% | MDA-MB-435 melanoma 105% | SW-620 colon 97.2% | MCF7 breast 103% | HCT-116 colon 94.9% | HCC-2998 colon 106% | KM12 colon 97.8%

CS(=O)(=O)Nc1cc(-c2ccc3ncnc(Nc4ccc5c(cnn5Cc5ccccc5F)c4)c3c2)cnc1Cl
active: T-47D breast -4.36%
inactive: BT-549 breast 14.6% | MDA-MB-435 melanoma 43.6% | SW-620 colon 46.8% | MCF7 breast 13.9% | HCT-116 colon 60.4% | HCC-2998 colon 59.3% | KM12 colon 71.5%

Cn1cc(-c2csc(-c3cn(C)c4ccccc34)n2)c2cnccc21
active: MDA-MB-435 melanoma -79.4% | SW-620 colon -47.6% | HCT-116 colon -74.6% | HCC-2998 colon -63.4%
inactive: T-47D breast 67.4% | BT-549 breast 87.8% | MCF7 breast 10.5% | KM12 colon 26.6%

NS(=O)(=O)c1ccc(C(=O)NN2C(=O)c3ccccc3C2=O)cc1
inactive: T-47D breast 98.4% | BT-549 breast 109% | MDA-MB-435 melanoma 103% | SW-620 colon 104% | MCF7 breast 96.1% | HCT-116 colon 110% | HCC-2998 colon 108% | KM12 colon 102%

C=CC(CC(c1ccccc1)(c1ccccc1)c1ccccc1)N(CC)CC (configuration not stated)
inactive: T-47D breast 59.3% | BT-549 breast 64.4% | MDA-MB-435 melanoma 79.2% | SW-620 colon 55.4% | MCF7 breast 73% | HCT-116 colon 43.9% | HCC-2998 colon 69% | KM12 colon 58.8%

Nc1ncnc2c1N=C(c1ccc(Cl)cc1)CC(c1cccc(Nc3ccnc4cc(Cl)ccc34)c1)N2 (configuration not stated)
inactive: T-47D breast 85.9% | BT-549 breast 78.5% | MDA-MB-435 melanoma 58% | SW-620 colon 72.2% | MCF7 breast 19.5% | HCT-116 colon 14.9% | HCC-2998 colon 70.4% | KM12 colon 56.1%

Clc1ccc(Nc2ncc(Cc3cccc(Cl)c3Cl)s2)cc1
inactive: T-47D breast 77.9% | BT-549 breast 129% | MDA-MB-435 melanoma 105% | SW-620 colon 101% | MCF7 breast 90.9% | HCT-116 colon 92.8% | HCC-2998 colon 101% | KM12 colon 101%

Fc1ccc2[nH]cc(-c3nc(-c4c[nH]c5c(Cl)nccc45)cs3)c2c1
inactive: T-47D breast 35.1% | BT-549 breast 75.1% | MDA-MB-435 melanoma 60.4% | MCF7 breast 45.8% | HCT-116 colon 39.6% | HCC-2998 colon 56.2% | KM12 colon 33.2%
active: SW-620 colon 2.51%

Cc1ccc(S(=O)(=O)OCC#CCOS(=O)(=O)c2ccc(C)cc2)cc1
active: T-47D breast -22.9%
inactive: BT-549 breast 54.9% | MDA-MB-435 melanoma 49.3% | SW-620 colon 51.2% | MCF7 breast 31% | HCT-116 colon 24.7% | HCC-2998 colon 81.6% | KM12 colon 60.9%

Cc1cccc(-c2nc(C(C)C)sc2-c2ccnc(NCCCNS(=O)(=O)c3ccc(Cl)cc3)c2)c1
inactive: T-47D breast 52.5% | BT-549 breast 74.8% | MDA-MB-435 melanoma 80% | SW-620 colon 56.6% | MCF7 breast 53.8% | HCT-116 colon 54.4% | HCC-2998 colon 75.2% | KM12 colon 58.1%

O=Nc1ccc(NC(=O)Nc2ccc([N+](=O)[O-])cc2)cc1
inactive: T-47D breast 78.9% | BT-549 breast 98.3% | MDA-MB-435 melanoma 96.5% | SW-620 colon 97.4% | MCF7 breast 94% | HCT-116 colon 86.5% | HCC-2998 colon 104% | KM12 colon 90.7%

O=C1NC(=O)C(c2coc3cc(Br)ccc23)=C1c1c[nH]c2ccccc12
inactive: T-47D breast 34.7% | BT-549 breast 67.9% | SW-620 colon 35.4% | MCF7 breast 30.4% | HCT-116 colon 27.3% | HCC-2998 colon 108% | KM12 colon 31.7%
active: MDA-MB-435 melanoma -7.93%

COc1cc(-c2ccc[nH]2)[nH]c1/C=C1\N=C(C)C(CC(=O)OCC(C)(C)C)=C1C
active: T-47D breast -58.7% | BT-549 breast -87.7% | MDA-MB-435 melanoma -81.9% | SW-620 colon -64.6% | MCF7 breast -74.1% | HCT-116 colon -90.4% | HCC-2998 colon -81.4% | KM12 colon -90%

CSc1nc(-c2ccco2)c(C#N)c(=O)n1C
inactive: T-47D breast 107% | BT-549 breast 92.6% | MDA-MB-435 melanoma 102% | SW-620 colon 97% | MCF7 breast 98% | HCT-116 colon 100% | KM12 colon 103%
active: HCC-2998 colon 1.62%

CNC(=O)c1cc(Oc2ccc3c(c2)sc2nc(-c4ccc(Cl)c(C(F)(F)F)c4)cn23)ccn1
inactive: T-47D breast 25.7% | BT-549 breast 45.9% | MDA-MB-435 melanoma 65.8% | SW-620 colon 68.6% | MCF7 breast 36.8% | HCT-116 colon 41% | HCC-2998 colon 80.5% | KM12 colon 82.6%
